The record followed here is patent US20140271602, “NUCLEOTIDE-SPECIFIC RECOGNITION SEQUENCES FOR DESIGNER TAL EFFECTORS” (THE BROAD INSTITUTE INC., published 2014).

In the assay the target is T1, TALE1-NH (CACNA1C site 1 activator) (Xanthomonas (engineered), UniProt P14727 SEQ:1-983).
T1 chain: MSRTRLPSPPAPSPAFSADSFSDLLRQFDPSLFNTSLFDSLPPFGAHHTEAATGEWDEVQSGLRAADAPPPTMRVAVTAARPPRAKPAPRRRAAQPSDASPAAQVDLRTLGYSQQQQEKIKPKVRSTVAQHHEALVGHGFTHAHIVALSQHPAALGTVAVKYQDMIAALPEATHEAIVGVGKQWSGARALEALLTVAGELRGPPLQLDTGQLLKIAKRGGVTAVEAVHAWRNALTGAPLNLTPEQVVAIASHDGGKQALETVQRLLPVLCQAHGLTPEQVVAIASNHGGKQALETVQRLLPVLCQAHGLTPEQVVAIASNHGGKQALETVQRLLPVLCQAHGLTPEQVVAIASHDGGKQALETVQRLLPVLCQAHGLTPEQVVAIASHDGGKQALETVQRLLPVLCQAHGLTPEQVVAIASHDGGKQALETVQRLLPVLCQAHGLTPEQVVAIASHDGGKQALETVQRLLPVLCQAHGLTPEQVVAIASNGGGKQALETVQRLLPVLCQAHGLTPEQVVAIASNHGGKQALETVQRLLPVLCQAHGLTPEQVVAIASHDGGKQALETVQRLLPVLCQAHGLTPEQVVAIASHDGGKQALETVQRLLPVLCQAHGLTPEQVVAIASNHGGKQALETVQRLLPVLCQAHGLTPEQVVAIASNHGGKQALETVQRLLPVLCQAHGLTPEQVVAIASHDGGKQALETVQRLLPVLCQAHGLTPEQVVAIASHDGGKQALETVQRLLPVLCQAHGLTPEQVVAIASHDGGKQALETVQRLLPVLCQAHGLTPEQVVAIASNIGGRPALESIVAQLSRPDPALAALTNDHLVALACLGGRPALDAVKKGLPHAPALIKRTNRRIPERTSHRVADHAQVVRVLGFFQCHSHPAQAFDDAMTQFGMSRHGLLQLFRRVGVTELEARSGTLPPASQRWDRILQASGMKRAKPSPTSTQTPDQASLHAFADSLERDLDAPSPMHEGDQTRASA
The assay can be described thus: cell_activity; luciferase reporter. The settings on record: tags: VP64, 2A-GFP; dsDNA, one strand shown. As for the experimental part:
TALEs using NN, NK, NH, and HN as the G-targeting RVD were synthesized to target two distinct 18 bp target sites in the human CACNA1C locus. Changes in mRNA are measured using qRT-PCR as described previously. VP64, VP64 transcription activation domain. All results are collected from three independent experiments in HEK 293FT cells. Error bars indicate s.e.m.; n=3. FIG. 19(b) discloses SEQ ID NOS 63 and 62, respectively, in order of appearance.
To determine whether NH and HN are suitable replacements for NN as the G-specific RVD, specificity and activity strength of NN, NK, NH, and HN were directly compared. Two 18 bp targets within the CACNA1C locus in the human genome were chosen and four TALEs for each target were constructed, using NN, NK, NH, or HN as the G-targeting RVD (FIG. 19a). […] For each CACNA1C target site, four luciferase reporters were constructed: wild type genomic target, and wild type target with 2, 4, or all guanines mutated into adenines (FIG. 19a, G-to-A reporters), and compared the activity of each TALE using these reporters (FIG. 19a). […] Thus, focus was placed on the RVDs NN, NK, and NH in subsequent experiments to assess their usefulness in modulating transcription at endogenous human genome targets.
On to TCAACCCCTGCCGGCCCA, for which the binding signal is 71.4 % reduction vs wild-type site. With TCAACCCCTACCAACCCA the figure was < 10 % of wild-type site activation.
